Assay outcomes as filed in PubChem.
Compounds with a hit are over-represented: about 3.8% of the library has one in this group of screens.
PrPC surface inh – inhibitors of human cell surface prion protein PrPC; P04156; 370,000 tested, 0.43% active; inhibition, % at 13.8 µM; AID 720596; TR-FRET read-out; in the data active = inhibition above about 24%
PrP UTR inh – inhibition of PrP 5' UTR reporter expression; AID 488862; cell-based PrP 5' UTR mRNA reporter, plate reader; 340,000 tested, 0.35% active; inhibition, % (no concentration beside the values); in the data active = inhibition above about 52%
Yp Topo-I inh – inhibitors of Yersinia pestis topoisomerase I | activity, % at 10 µM | 360,000 tested, 0.064% active | AID 504884 | Y. pestis Topo-I cleavage product accumulation, plate reader; in the data active = activity above about 50%, passing the limit was not always enough; inconclusive = no clear call, values can overlap the other calls
Mtb hypoxia inh – Mtb hypoxia fluorescent reporter inhibition; 300,000 tested, 0.1% active; M. tuberculosis hypoxia-regulated fluorescent reporter, fluorescence; fluorescence inhibition, % (no concentration beside the values); in the data active = fluorescence inhibition mostly above about 23%, no sharp cut-off; inactive = mostly below about 17%
FBA Mtb inh – inhibits M. tuberculosis FBA enzyme | purified M. tuberculosis FBA, fluorescence read-out | inhibition, % at 1 µM | 360,000 tested, 2.3% active; in the data active = inhibition above about 27%
Target sequence (P9WQA3 whole entry, looked up): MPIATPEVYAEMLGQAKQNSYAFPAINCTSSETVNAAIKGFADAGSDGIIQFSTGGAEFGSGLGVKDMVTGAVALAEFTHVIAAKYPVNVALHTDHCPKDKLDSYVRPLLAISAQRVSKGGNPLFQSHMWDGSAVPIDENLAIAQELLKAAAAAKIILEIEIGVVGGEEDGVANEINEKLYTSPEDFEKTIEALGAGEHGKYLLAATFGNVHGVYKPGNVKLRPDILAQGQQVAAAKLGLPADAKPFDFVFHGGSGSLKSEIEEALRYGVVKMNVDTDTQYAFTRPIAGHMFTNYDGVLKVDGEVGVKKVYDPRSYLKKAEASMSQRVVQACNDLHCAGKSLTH
GDH-TPI inh – GDH-TPI coupled enzyme inhibition counter-screen; GDH-TPI coupled enzyme counterscreen, NADH absorbance; inhibition, % at 4.8 µM; 360,000 tested, 1.2% active; in the data active = inhibition above about 30%
PrP 5UTR single – prion 5' UTR mRNA inhibition, cherry-pick retest. inhibition, % at 2.5 µM. 1,100 tested, 48% active. shares compounds with PrP UTR inh. AID 504592. cell-based prion protein 5' UTR reporter, plate reader; in the data active = inhibition above about 54%; inconclusive = no clear call, values can overlap the other calls
Hits are given with their value; 0 = inactive; ? = inconclusive; - = no result given.

SMILES	PrPC surface inh	PrP UTR inh	Yp Topo-I inh	Mtb hypoxia inh	FBA Mtb inh	GDH-TPI inh	PrP 5UTR single
CNC(=O)C(NC(=O)CNC(=O)c1ccc(Cl)cc1)C(C)(C)C (stereo unspecified)	0	0	0	0	0	0	-
CC(C)NC(=O)Nc1cccc2c1O[C@H](CN(C)S(=O)(=O)c1ccc(F)cc1)[C@@H](C)CN([C@H](C)CO)C2=O	0	0	0	0	0	0	-
COc1ccc(C2=CC(=O)CC(c3ccc(F)cc3)C2)c(F)c1F (stereo unspecified)	-	-	-	0	-	-	-
CC(=NNC(=O)CC#N)c1cc2ccccc2oc1=O	-	-	-	0	-	-	-
N#Cc1c(NC(=O)CSc2ncn[nH]2)sc2c1CCCC2	0	67.6	0	0	0	0	66.9
COc1ccc(C(=O)NN=c2oc3ccccc3cc2C(=O)NCc2ccccc2)cc1	-	-	-	0	-	-	-
COC(=O)C1=C(c2ccc(OCc3ccccc3)cc2)CC2CCC1N2C(=O)NCc1ccc(N(C)C)cc1 (stereo unspecified)	-	-	-	0	-	-	-
COCCCN1C(=O)C(=O)C(=C(O)c2ccc(OC(C)C)cc2)C1c1cccnc1 (stereo unspecified)	-	-	-	0	-	-	-
CCN1C(=O)C2C(c3ccc(-c4ccc(Cl)c(Cl)c4)c(OC)c3)N[C@@](C)(C(=O)OC)C2C1=O (stereo partly specified)	-	-	-	0	-	-	-
O=C(CC1CC=CCCC(=O)OCC2CCCN2C1=O)NCCO (stereo unspecified)	-	-	-	0	-	-	-
Cc1cccc(/C=C2\CCC(=C3SCCCS3)C2=O)c1	0	54.8	0	-	0	0	?
Cc1ccc2[nH]c3c(N4CCc5ccccc5C4)ncnc3c2c1	0	0	0	-	0	0	-
CC(=O)NNC(=O)CN1C(=O)/C(=C/c2ccccc2)SC1=S	0	0	0	0	0	0	-
Cc1ccc(C(=O)NCCCn2ccnc2)o1	0	72.9	0	-	0	0	0
Cc1ccc(C=NNC(=O)c2ccccc2OCc2cccc(Br)c2)o1	-	-	-	0	-	-	-
CN(C(=O)CSc1nc(-c2ccccc2)cs1)C1CCS(=O)(=O)C1 (stereo unspecified)	0	84.8	0	0	0	0	0
COC(=O)c1ccc(C23CC4(C2)C(CN(CC2CCCCC2)C4c2ccccc2)C3c2ccccc2)cc1 (stereo unspecified)	-	-	-	0	-	-	-
CC1(C)CC(=O)c2cc(OCC(=O)NCCN3CCCc4ccccc43)ccc2O1	0	0	0	0	0	0	-
Cc1ccn(CC(=O)NN=Cc2cc([N+](=O)[O-])ccc2O)n1	-	-	-	0	-	-	-
CC1(C)Cc2c(c(=S)nc(-c3ccccc3)n2CCOCCO)CO1	0	0	0	0	0	0	-
CN1CCc2c(c3c(n2C)CCN(C)C3c2cccnc2)C1c1cccnc1 (stereo unspecified)	-	-	-	0	-	-	-
Cc1ccc(C(=O)CN2C(=O)c3ccccc3S2(=O)=O)cc1	0	65.5	0	-	0	0	74.1
COc1ccccc1C(=O)Nc1ccc2c(c1)nc1n2CCN(Cc2ccccc2)C1	0	55.7	0	0	0	0	0
COc1cccc(/C=N/Nc2ccc([N+](=O)[O-])cn2)c1O	0	58.1	0	-	0	0	0
CNC(=O)COC(=O)/C=C/c1cccc(F)c1	0	57.9	0	0	0	0	0
SMILES	PrPC surface inh	PrP UTR inh	Yp Topo-I inh	Mtb hypoxia inh	FBA Mtb inh	GDH-TPI inh	PrP 5UTR single
CCCN=C1NC(=Cc2ccco2)C(=O)N1c1ccccc1	-	-	-	0	-	-	-
CCCc1ccc(C(=O)O/N=C(\N)c2ccccn2)cc1	0	87.9	0	-	0	0	76.7
Cc1ccc(-c2nc(-c3ccccn3)no2)cc1	0	86.4	0	-	0	0	91.2
Cc1ccc(NC(=O)c2cc3ccccc3oc2=N)cc1	0	67.5	0	0	0	0	0
O=C(C=Cc1ccc(Cl)cc1)N(Cc1ccccc1)c1ccccn1	-	-	-	0	-	-	-
CC(=O)NC(c1cc(Cl)c2ccccc2c1O)C(C)C (stereo unspecified)	0	0	0	0	0	0	-
CC(=O)n1cc(C2C=C(C(=O)N3CCOCC3)OC(OCCCCO)C2)c2ccccc21 (stereo unspecified)	-	-	-	0	-	-	-
O=C(Nc1ccc(N2CCCCC2)cc1)c1ccccn1	-	92.6	0	0	0	0	89.6
Cn1nnc2cc(C(=O)NC3CCCCC3)ccc21	0	75.3	0	-	0	0	82.9
COc1cccc(C(=O)O/N=C(\N)c2ccccn2)c1	0	52.0	0	0	0	0	91.4
CCOC(=O)c1c(C)c2c(=O)[nH]cnc2n1-c1ccccc1	0	0	0	0	0	0	-
CN(C)C=NS(=O)(=O)c1ccc(Cl)cc1	-	-	-	0	-	-	-
N#CC1=C(N)OC2=C(CCc3ccccc32)C1c1ccccc1 (stereo unspecified)	0	57.7	0	0	0	0	89.8
CC1CN(C(C)CO)C(=O)c2cc(NC(=O)Cc3ccccc3)ccc2OC1CN(C)S(=O)(=O)c1ccccc1 (stereo unspecified)	-	-	-	0	-	-	-
CC(C)Oc1ccc(C(=O)Nc2nc3ccccc3[nH]2)cc1	0	60.9	0	0	0	0	61.7
CC(=O)CC1c2cc(C(F)(F)F)ccc2S(=O)(=O)N1Cc1ccccc1 (stereo unspecified)	-	-	-	0	-	-	-
CC(C)NC(=O)c1ccc2c(c1)nnn2C	0	0	0	0	0	0	-
CCOC(=O)c1sc(NC(=O)c2ccco2)c(C#N)c1C	0	0	0	0	0	0	-
CN1CCCC1CCNC(=O)c1c(-c2ccc3c(c2)OCO3)noc1-c1ccsc1 (stereo unspecified)	-	-	-	0	-	-	-
O=C1C(=C2SCCCS2)CC/C1=C\c1ccc(F)cc1	0	83.7	0	0	0	0	84.1
Cc1ccc(NC(=O)C2CCCN(S(=O)(=O)c3cnc[nH]3)C2)c(Br)c1 (stereo unspecified)	0	73.1	0	-	0	0	0
CCCn1c(=N)c(C(=O)NCc2ccc3c(c2)OCO3)cc2c(=O)n3cccc(C)c3nc21	0	0	0	0	0	0	-
COc1ccc(/C=C/CN2CCN(Cc3ccccc3)C(CCO)C2)cc1 (stereo unspecified)	0	75.7	0	0	0	0	0
Cc1ccc(NC(=O)CC2SC(=Nc3nccs3)N(C)C2=O)c(C)c1 (stereo unspecified)	-	-	-	0	-	-	-
Cc1cc(/C=C2\C(=N)N3N=C(CC(=O)N4CCOCC4)SC3=NC2=O)c(C)n1Cc1ccccc1	0	-	0	0	0	0	-
SMILES	PrPC surface inh	PrP UTR inh	Yp Topo-I inh	Mtb hypoxia inh	FBA Mtb inh	GDH-TPI inh	PrP 5UTR single
N/C(=N\OC(=O)c1ccc2ccccc2c1)c1ccccn1	0	52.8	0	-	0	0	0
CC1CCCCN1CCCNC(=O)c1cc(Br)c(Br)[nH]1 (stereo unspecified)	0	81.6	0	0	0	0	0
CC(=NNC(=O)c1ccc2c(c1)OCO2)c1ccc(C(=O)O)s1	-	-	-	0	-	-	-
O=C(O)CCC(=O)Nc1nnc(C(F)(F)F)s1	0	0	0	-	0	0	-
O=c1nc2sc(=Cc3ccc(-c4ccccc4[N+](=O)[O-])o3)c(=O)n2nc1-c1ccccc1	-	-	-	0	-	-	-
COC(=O)c1ccc(N2NC(=O)C(=Cc3ccc(-c4ccc(Cl)c(C(=O)O)c4)o3)C2=O)cc1	-	-	-	0	-	-	-
COc1cc(C(=O)N2CCN(c3ccccc3)CC2)c2ccccc2n1	0	74.5	0	0	0	0	87.9
